Source: PubChem BioAssay
Several values for one entry are separate records, joined by “and”; a condition that tells them apart may be missing. Equal values may be shown once. Activity calls are given as the source filed them.

Experiments:
[1] = small molecules captured by biotinylated probe aFSTL3 – biochemical, small-molecule microarray, fluorescence 635/667, stem cell growth factor project, primary screen (AID 1064); settings: higher = more signal; small-molecule microarray, probe aFSTL3, fluorescence unless noted;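 also: measures binding of the biotinylated anti-FSTL3 antibody to printed compounds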
[2] = binders from COS7 lysate, DM2A8 probe, primary screen, torsin A project, cell lysate, small-molecule microarray, fluorescence 635/667 (AID 1065); settings: higher = more signal; small-molecule microarray, COS7 cell lysate, probe DM2A8, fluorescence, COS7 lysate expressing mutant human TOR1A unless noted
[3] = small molecules captured by biotinylated probe aFGF2 – biochemical, small-molecule microarray, fluorescence 635/667, stem cell growth factor project, primary screen (AID 1067); settings: higher = more signal; small-molecule microarray, probe aFGF2, fluorescence unless noted;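 also: measures binding of biotinylated aFGF2 protein to printed compounds on slides; z-score merges feature fluorescence and signal-to-noise across triplicate slides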
[4] = small molecules captured by biotinylated probe aFGF10 – biochemical, small-molecule microarray, fluorescence 635/667, stem cell growth factor project, primary screen (AID 1071); settings: higher = more signal; small-molecule microarray, probe aFGF10, fluorescence unless noted;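 also: score merges 667 nm spot intensity and signal to noise from triplicate slides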
[5] = molecular target: Neurogenic locus notch homolog protein 2 (Homo sapiens) (UniProt Q04721); experiment: small molecules binding Notch2 protein – biochemical, small-molecule microarray, 635 nm fluorescence, stem cell growth factors, primary screen (AID 1073); settings: higher = more signal
Chain of Neurogenic locus notch homolog protein 2 (Homo sapiens) (Q04721 whole entry, looked up, canonical isoform): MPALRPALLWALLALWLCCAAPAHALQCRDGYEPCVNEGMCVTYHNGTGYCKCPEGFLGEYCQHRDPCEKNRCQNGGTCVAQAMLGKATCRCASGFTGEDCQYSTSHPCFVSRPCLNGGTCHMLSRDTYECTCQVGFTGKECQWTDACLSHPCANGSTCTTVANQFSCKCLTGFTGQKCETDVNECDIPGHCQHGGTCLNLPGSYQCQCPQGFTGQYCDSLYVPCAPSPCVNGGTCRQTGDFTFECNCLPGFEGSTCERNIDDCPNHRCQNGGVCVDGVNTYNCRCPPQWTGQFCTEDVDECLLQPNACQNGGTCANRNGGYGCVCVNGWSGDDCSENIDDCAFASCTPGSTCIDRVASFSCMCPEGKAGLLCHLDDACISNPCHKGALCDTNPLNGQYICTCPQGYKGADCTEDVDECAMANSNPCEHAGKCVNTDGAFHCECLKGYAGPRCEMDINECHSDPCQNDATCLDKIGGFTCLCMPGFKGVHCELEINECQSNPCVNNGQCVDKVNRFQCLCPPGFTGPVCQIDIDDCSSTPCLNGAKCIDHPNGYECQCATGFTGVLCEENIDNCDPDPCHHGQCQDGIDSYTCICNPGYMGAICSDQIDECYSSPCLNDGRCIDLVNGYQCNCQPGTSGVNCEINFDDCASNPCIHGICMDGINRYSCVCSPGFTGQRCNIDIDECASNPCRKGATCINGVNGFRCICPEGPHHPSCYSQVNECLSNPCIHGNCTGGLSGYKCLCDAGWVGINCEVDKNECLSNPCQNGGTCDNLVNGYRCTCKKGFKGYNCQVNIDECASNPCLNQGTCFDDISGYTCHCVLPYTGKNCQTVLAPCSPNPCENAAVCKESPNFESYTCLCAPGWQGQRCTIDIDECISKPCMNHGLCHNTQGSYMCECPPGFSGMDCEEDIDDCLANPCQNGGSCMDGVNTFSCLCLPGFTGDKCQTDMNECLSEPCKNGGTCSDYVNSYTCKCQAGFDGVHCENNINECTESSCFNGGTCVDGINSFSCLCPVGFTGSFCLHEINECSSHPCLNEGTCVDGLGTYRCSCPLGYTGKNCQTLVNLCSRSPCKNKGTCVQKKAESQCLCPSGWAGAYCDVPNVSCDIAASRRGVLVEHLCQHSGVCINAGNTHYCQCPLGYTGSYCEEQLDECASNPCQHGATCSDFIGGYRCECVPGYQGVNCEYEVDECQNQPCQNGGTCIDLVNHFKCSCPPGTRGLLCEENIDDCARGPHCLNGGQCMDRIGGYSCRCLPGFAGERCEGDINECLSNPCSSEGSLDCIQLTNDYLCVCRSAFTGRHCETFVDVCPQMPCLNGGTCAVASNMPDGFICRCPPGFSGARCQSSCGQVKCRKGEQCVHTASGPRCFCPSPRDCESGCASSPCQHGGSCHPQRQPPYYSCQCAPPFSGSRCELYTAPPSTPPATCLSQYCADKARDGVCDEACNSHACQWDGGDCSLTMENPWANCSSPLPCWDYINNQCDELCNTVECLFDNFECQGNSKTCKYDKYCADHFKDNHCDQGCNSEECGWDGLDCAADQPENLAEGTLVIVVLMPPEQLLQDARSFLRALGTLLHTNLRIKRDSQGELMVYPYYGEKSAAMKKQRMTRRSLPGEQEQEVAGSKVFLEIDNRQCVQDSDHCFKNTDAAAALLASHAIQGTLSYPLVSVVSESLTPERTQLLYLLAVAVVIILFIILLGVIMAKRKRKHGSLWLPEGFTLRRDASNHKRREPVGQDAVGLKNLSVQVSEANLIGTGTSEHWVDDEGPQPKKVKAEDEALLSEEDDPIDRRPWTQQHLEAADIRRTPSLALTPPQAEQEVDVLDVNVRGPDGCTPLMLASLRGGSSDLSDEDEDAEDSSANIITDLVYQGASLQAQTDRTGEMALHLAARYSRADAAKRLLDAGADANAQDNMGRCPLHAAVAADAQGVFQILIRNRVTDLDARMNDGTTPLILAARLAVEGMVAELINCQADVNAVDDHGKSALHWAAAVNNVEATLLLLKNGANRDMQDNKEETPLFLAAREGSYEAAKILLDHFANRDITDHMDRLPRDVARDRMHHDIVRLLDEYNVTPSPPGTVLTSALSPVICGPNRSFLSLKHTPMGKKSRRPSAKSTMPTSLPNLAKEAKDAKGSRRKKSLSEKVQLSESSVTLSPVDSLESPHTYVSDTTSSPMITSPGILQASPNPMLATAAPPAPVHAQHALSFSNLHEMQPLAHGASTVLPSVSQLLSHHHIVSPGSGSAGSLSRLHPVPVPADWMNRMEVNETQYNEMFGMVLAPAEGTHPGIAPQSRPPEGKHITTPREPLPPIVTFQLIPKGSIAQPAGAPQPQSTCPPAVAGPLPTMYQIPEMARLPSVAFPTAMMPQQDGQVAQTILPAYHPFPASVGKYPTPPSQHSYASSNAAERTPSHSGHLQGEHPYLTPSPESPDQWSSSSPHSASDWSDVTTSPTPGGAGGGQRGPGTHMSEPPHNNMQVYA

[6] = molecular target: Pro-neuregulin-1, membrane-bound isoform (Homo sapiens) (UniProt Q02297); experiment: small molecules binding neuregulin-1 protein – biochemical, small-molecule microarray, fluorescence 635/667, psychiatric disease protein project, primary screen (AID 1075); settings: NRG1 binding, 635 nm fluorescence, higher = more signal;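 also: score combines 667 nm spot fluorescence with signal to noise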
Chain of Pro-neuregulin-1, membrane-bound isoform (Homo sapiens) (Q02297 whole entry, looked up, the tested form may be a part, canonical isoform): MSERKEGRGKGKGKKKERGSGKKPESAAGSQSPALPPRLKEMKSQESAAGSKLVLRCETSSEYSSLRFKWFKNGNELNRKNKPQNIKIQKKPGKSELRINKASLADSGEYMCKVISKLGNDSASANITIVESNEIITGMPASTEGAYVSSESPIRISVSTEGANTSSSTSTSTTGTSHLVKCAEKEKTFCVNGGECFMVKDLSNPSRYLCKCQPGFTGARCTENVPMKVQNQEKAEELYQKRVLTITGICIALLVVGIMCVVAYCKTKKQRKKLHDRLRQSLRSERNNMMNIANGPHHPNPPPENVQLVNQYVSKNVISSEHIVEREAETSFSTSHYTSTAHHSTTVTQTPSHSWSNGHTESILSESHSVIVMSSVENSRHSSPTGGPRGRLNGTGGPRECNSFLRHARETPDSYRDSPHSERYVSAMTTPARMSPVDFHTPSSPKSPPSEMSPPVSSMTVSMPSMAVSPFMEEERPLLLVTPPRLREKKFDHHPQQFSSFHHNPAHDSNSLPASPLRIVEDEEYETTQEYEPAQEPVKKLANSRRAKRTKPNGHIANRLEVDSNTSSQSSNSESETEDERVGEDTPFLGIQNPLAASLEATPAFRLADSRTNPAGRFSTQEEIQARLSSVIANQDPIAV

[7] = tested on: Neuregulin-1 EGF-like domain; experiment: small molecules binding NRG1 EGF domain – biochemical, small-molecule microarray, 635 nm fluorescence, primary screen (AID 1081); settings: higher = more signal;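 also: binding of the protein to compounds printed on small-molecule microarray slides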
[8] = FRG1 expression reporter modulators in myotubes – cell-based, C2C12 myotubes, firefly/Renilla luciferase, luminescence, FRG1 inhibition for FSHD, primary screen (AID 1084); settings: FRG1 promoter luciferase; higher = more signal, called active from +8 up or from −8 down unless noted
[9] = small molecules captured by biotinylated probe aFST – biochemical, small-molecule microarray, fluorescence 635/667, stem cell growth factor project, primary screen (AID 1086); settings: higher = more signal;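 also: score merges 667 nm fluorescence with signal-to-noise of each printed compound spot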
[10] = binders of probe aHhip on microarray, primary screen, stem cell growth factor project, biochemical, small-molecule microarray, fluorescence 635/667 (AID 1087); settings: higher = more signal;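 also: score merges spot fluorescence at 667nm with spot signal to noise ratio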

Row | SMILES | composite z-score [1] | composite z-score [2] | composite z-score [3] | composite z-score [4] | composite z-score [5] | composite z-score [6] | composite z-score [7] | z-score [8] | composite z-score [9] | composite z-score [10]
1 | COC(=O)[C@@]1(Cc2ccccc2)[C@H]2c3cc(C(=O)N(C)C)[nH]c3C[C@H]2CN1C(=O)c1ccccc1 | 0.469 | -0.365 | -0.0063 | -0.12 | 0.335 | 1.03 | 0.954 | 1.82 (inactive) | -0.0765 | 0.0176
2 | COc1cc2c(cc1O)C(C)N(C)CC2 (stereo not given) | 0.661 | -0.144 | -0.0345 | -0.021 | 0.358 | -0.0581 | 1.14 | -1.13 (inactive) | -0.0662 | 0.176
3 | C=C(CC1(C(C)NP(=O)(c2ccccc2)c2ccccc2)CC1)c1ccccc1 (stereo not given) | 0.21 | -0.954 | 0.208 | 0.851 | 1.01 | 1.16 | 0.714 | -3.03 (inactive) | 0.881 | 0.113
4 | CCCc1cc2c(n1Cc1ccc(C)cc1)C(C)C1CN(C(=O)c3ccccc3)C(C)(C(=O)OC)C21 (stereo not given) | 1.37 | 1.32 | 0.459 | 1.14 | 1.43 | 1.32 | 1.08 | -0.876 (inactive) | 1.95 | 0.321
5 | COc1cc2c(cc1O)C=[N+](C)CC2 | -0.0131 | -0.532 | -0.172 | -0.17 | -0.718 | -0.835 | -0.286 | -1.13 (inactive) | 0.169 | -0.639
6 | COC(=O)[C@@]1(Cc2ccccc2)[C@H]2c3cc(C(=O)N(C)C)n(C)c3C[C@H]2CN1C(=O)c1ccccc1 | 0.739 | -0.389 | 0.175 | 0.536 | 1.59 | 2.02 | 1.14 | 1.51 (inactive) | 0.566 | 0.189
7 | C=C(CC1(CNP(=O)(c2ccccc2)c2ccccc2)CC1)c1ccccc1 | 0.019 | -0.115 | 0.179 | 0.33 | 0.777 | 1.69 | 0.525 | -3.35 (inactive) | 0.622 | -0.0618
8 | COC(=O)[C@H]1C(=O)c2ccccc2O[C@@](C(=O)OC)(c2ccccc2)[C@@H]1c1ccccc1 | -0.384 | -0.262 | -0.149 | 0.179 | 0.343 | -0.454 | -1.02 | -0.748 (inactive) | -0.204 | -0.134
9 | c1ccc(-c2cc3c(nc2-c2ccccc2)CCNC3)cc1 | 0.0329 | -0.112 | -0.0494 | -0.296 | -0.634 | -0.0361 | -0.969 | -0.148 (inactive) | 0.0294 | -0.374
10 | COC(=O)[C@H]1[C@@H](O)[C@@]2(O)c3c(OC)cc(OC)cc3O[C@@]2(c2ccc(OC)cc2)[C@@H]1c1ccccc1 | -0.327 | 0.287 | -0.0894 | 0.52 | 0.514 | 0.167 | 0.357 | 0.128 (inactive) | 0.0836 | -0.152
11 | COC(=O)NCC=Cc1nc(CCC=CC(=O)O[C@H]2CC3CC(=O)O[C@@H](C=CCC(C)C)C[C@@H]4CC[C@H](C)[C@@H](C[C@@H](OC)C[C@H](C2)O3)O4)co1 | -0.117 | -0.381 | -0.114 | -0.328 | -0.896 | -0.657 | -0.905 | 0.524 (inactive) | -0.15 | -0.12
12 | CCOC(=O)[C@H]1CC=C2C(=O)Oc3ccc(Br)cc3[C@@H]21 | 0.165 | 0.384 | -0.161 | -0.332 | -0.664 | 0.994 | 0.727 | -0.818 (inactive) | -0.598 | -0.134
13 | CCc1cc2c(nc1CC)CCN(CCC(C)=NOC)C2 | 0.515 | 0.974 | -0.0097 | 0.324 | 0.608 | 0.0159 | 0.763 | 2.07 (inactive) | 0.497 | 0.113
14 | CCCC=C(CCC)[C@@H](NP(=O)(c1ccccc1)c1ccccc1)c1ccccc1 | -0.335 | 0.0595 | 0.0354 | 0.33 | 1.25 | -0.0154 | 0.318 | -0.763 (inactive) | 0.714 | 0.408
15 | CCOC(=O)[C@H]1CC=C2C(=O)Oc3ccccc3[C@@H]21 | 0.0468 | -0.775 | -0.083 | -0.491 | -0.316 | 0.833 | -0.169 | 0.48 (inactive) | -0.203 | -0.0645
16 | CN1CCC(c2ccc(CO)cc2)=CC1c1cccs1 (stereo not given) | -0.182 | -0.191 | -0.128 | -0.53 | -0.131 | 0.0188 | 1.04 | 1.68 (inactive) | 0.13 | -0.134

Row | SMILES | composite z-score [1] | composite z-score [2] | composite z-score [3] | composite z-score [4] | composite z-score [5] | composite z-score [6] | composite z-score [7] | z-score [8] | composite z-score [9] | composite z-score [10]
17 | COC(=O)C1(C)C=C2C(=C(C)C(=O)C2C)CN1 (stereo not given) | 1.28 | -0.297 | -0.0627 | -0.195 | -0.483 | 0.367 | 1.55 | 3.71 (inactive) | 0.706 | 0.107
18 | OCc1ccc(C2=CC(c3cccs3)N(Cc3cccc(OC(F)(F)F)c3)CC2)cc1 (stereo not given) | -0.0593 | 0.466 | -0.0996 | -0.242 | -0.515 | 0.764 | 0.536 | -0.39 (inactive) | -0.0002 | 0.0908
19 | C[C@@H]1Cc2c(cnc3c2CN(C)CC3)CO1 | -0.0578 | 0.442 | -0.105 | 0.0502 | -0.163 | -0.93 | -0.206 | -0.989 (inactive) | 0.0686 | 0.312
20 | COC(=O)[C@@]1(Cc2ccc(F)cc2)[C@H]2c3cc(C(=O)N(C)C)[nH]c3C[C@H]2CN1C(=O)c1ccccc1 | 0.0665 [setting not given] | -0.441 [setting not given] | -0.162 [setting not given] | 0.203 [setting not given] | 1.35 | 0.986 | 1.06 | 0.832 [setting not given] (inactive) | 0.656 | -0.236
21 | CCCc1cc2c(n1Cc1cccc(Cl)c1)C(C)C1CN(C(=O)c3ccccc3)C(C)(C(=O)OC)C21 (stereo not given) | 1.04 | 0.49 | 0.169 | 0.241 | 1.51 | 1.92 | 1.11 | 0.703 (inactive) | 0.578 | 0.192
22 | CN1CCC(c2ccc(CO)cc2)=CC1C1CC1 (stereo not given) | -0.394 | -0.0038 | -0.158 | -0.301 | -0.616 | -0.292 | 0.839 | 0.666 (inactive) | -0.337 | -0.164
23 | CN1CCc2nc(CO)c(CO)cc2C1 | -0.304 | 0.267 | -0.0982 | 0.401 | 0.528 | 0.0016 | 0.611 | 0.294 (inactive) | 0.242 | 0.0881
24 | C[C@H]1O[C@H]2C3=C(C(=O)[C@@H]4O[C@@H]4[C@@H]3O)[C@@H]1[C@@H]1[C@@H](C)OC=C3[C@@H](O)[C@H]4O[C@H]4C(=O)[C@]312 | -0.294 | 0.0164 | -0.102 | -0.494 | -0.468 | -0.48 | -0.894 | -2.19 (inactive) | -0.293 | -0.0994
25 | CCCc1cc2c(n1Cc1ccco1)C(C)C1CN(C(=O)c3ccccc3)C(C)(C(=O)OC)C21 (stereo not given) | 1.03 | 1.05 | 0.13 | 0.657 | 1.66 | 1.35 | 1.09 | 0.301 (inactive) | 0.802 | 1.05
26 | C[C@@H]1OC=C2[C@@H](O)[C@H]3O[C@H]3C(=O)[C@]23[C@H]1[C@H]1C2=C([C@@H](O)[C@H]4O[C@H]4C2=O)[C@@H]3O[C@@H]1C | -0.532 | 0.0437 | -0.169 | -0.0391 | 0.121 | -0.854 | -0.372 | -0.165 (inactive) | -0.192 | 0.0274
27 | O=P(c1ccccc1)(c1ccccc1)N1CC2(CC2)CC(O)(c2ccccc2)C1 (stereo not given) | 0.234 | -0.86 | 0.0316 | 0.862 | 1.65 | 0.963 | 1.33 | -2.28 (inactive) | 0.553 | 0.21
28 | CCCC[C@@H]1C[C@H]1[C@@H](NP(=O)(c1ccccc1)c1ccccc1)c1ccc(Cl)cc1 | 1.68 | -1.94 | -0.129 | -0.0013 | -0.438 | 0.291 | 0.142 | 0.695 (inactive) | -0.22 | -0.0994
29 | COC(=O)[C@H]1[C@H](c2ccccc2)C(=O)[C@]2(O)c3ccccc3O[C@@]12c1ccccc1 | -0.521 | 0.824 | -0.0894 | 0.273 | 0.472 | 0.113 | 0.348 | -2.68 (inactive) | -0.12 | -0.236
30 | CCCc1cc2c(n1CCO)C(C)C1CN(C(=O)c3ccccc3)C(C)(C(=O)OC)C21 (stereo not given) | 1.44 | 1.73 | 0.374 | 0.0514 | 1.66 | 1.21 | 1.14 | 2.02 (inactive) | 1.44 | 0.593
31 | CC1N(P(=O)(c2ccccc2)c2ccccc2)CC(O)(c2ccccc2)CC12CC2 (stereo not given) | 0.401 and 0.0381 | -1.21 and -0.157 | 0.0161 and 0.221 | 0.309 and 0.352 | 0.621 and 1.54 | 2 and 1.82 | 1.41 and 0.526 | 2.45 (inactive) and -0.78 (inactive) | -0.0551 and 1.02 | 0.238 and 0.535
32 | OCc1ccc(C2=CC(C3CC3)N(Cc3sc4ccccc4c3Cl)CC2)cc1 (stereo not given) | 0.0908 | 1.02 | -0.107 | 0.261 | 0.166 | 0.503 | 1.14 | -1.71 (inactive) | 0.19 | -0.0296
